Shown are actives, neighbours in structure and some others; about 0.69% of the full set was active somewhere.
Tb PFK inh-1: qHTS Assay to Find Inhibitors of T. brucei phosphofructokinase; ATP-dependent 6-phosphofructokinase (Trypanosoma brucei brucei), O15648; T. brucei PFK, ADP-Glo luminescence; Potency, µM (series often up to 57.5 µM), for inactives: at the top dose activity, negative = inhibition, hits mostly inhibitors; 0.17% of 330,000 active; AID 485367, 2010;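 note: potency is the fitted concentration of half-maximal effect; 0% = uninhibited 1x PFK enzyme wells and -100% = no-enzyme wells; nearly all actives have a fitted effect of over 60% in size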
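Activity is normalized to no-enzyme wells (full inhibition) and 1.25 nM enzyme wells (no inhibition). Reaction: 0.5 mM F6P, 0.1 mM ATP, 45 min RT, ADP-Glo luminescence; concentration-response curves fitted and classed by quality.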
a7 integrin act: qHTS for Activators of Integrin-Mediated Alleviation for Muscular Dystrophy. Potency, µM (doses to about 38.3 µM), for the others: at the highest dose activation, actives largely listed as activators. 0.064% of 350,000 active. alpha7betagal myoblasts, beta-gal FDG fluorescence, 48 h;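 note: potency is the fitted concentration of half-maximal effect; 100% = response of the positive control SU9516; nearly all actives have a fitted effect of over 60% in size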
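alpha7betagal+/- myoblasts (passage 13, 250/well) treated 48 h at 37C with compounds at 1:260 dilution of DMSO stock. Lysed, then beta-galactosidase activity read as FDG fluorescence (ex 480/em 540) after 30 min, with pre-read for autofluorescence.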
PKM2 activator: qHTS Assay for Activators of Human Muscle isoform 2 Pyruvate Kinase; 0.34% of 260,000 active; AID 1631, 2009; purified PKM2, Kinase-Glo ATP luminescence, activation; response scale: 0% is enzyme alone, no compound; Potency, µM (titrated, usually from 57.5 µM), without a hit: at the highest dose activation, hits mostly activators; note: potency is the fitted concentration of half-maximal effect; % is set by controls: 0 for no effect and ±100 for the full control effect; nearly all actives have a fitted effect of over 55% in size
Target sequence (P14618 whole entry, looked up, canonical isoform): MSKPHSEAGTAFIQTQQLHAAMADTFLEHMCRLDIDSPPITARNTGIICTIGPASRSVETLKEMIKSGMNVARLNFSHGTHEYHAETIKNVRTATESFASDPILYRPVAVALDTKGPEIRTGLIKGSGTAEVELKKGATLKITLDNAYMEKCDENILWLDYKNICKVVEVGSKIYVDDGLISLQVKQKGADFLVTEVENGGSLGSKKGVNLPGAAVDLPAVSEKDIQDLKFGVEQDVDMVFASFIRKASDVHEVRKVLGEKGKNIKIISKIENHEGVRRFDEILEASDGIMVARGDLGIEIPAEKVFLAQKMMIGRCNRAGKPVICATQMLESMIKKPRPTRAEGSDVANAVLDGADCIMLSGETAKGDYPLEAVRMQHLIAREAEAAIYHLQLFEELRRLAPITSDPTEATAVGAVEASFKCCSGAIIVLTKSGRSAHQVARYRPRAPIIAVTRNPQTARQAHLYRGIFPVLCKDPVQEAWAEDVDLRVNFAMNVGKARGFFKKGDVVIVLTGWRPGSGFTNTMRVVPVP
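Purified hPK-M2 (>95%) run at intermediate activity with 0.1 mM ADP and 0.5 mM PEP in 50 mM imidazole pH 7.2, KCl, MgCl2; 1 h room temperature. ATP formed read by Kinase-Glo luminescence; normalized to uninhibited and no-enzyme controls.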
A-T KAP1 phos: qHTS Assay for Identifying a Potential Treatment of Ataxia-Telangiectasia; F2112 A-T fibroblasts, KAP-1 phosphorylation AlphaLISA; neocarzinostatin DNA damage 30 min before lysis; AID 485349, 2010; 0.19% of 320,000 active; Potency, µM (series often up to 57.5 µM), for the others: at the highest dose activation, most hits filed as activators; note: potency is the fitted concentration of half-maximal effect; % of control where 0% means no effect; nearly all actives have a fitted effect of over 45% in size
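hTERT-immortalized A-T patient fibroblasts (F2112), 500 cells/well in OPTI-MEM, 1% FBS, got compounds for 60 min, then NCS for 30 min at 37C. Lysates were then assayed for phospho-KAP-1 by AlphaLISA (anti-pKAP1 donor, anti-KAP1 acceptor beads), 6 hr at 25C.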
IL-2 act: qHTS of IL-2 Activators; IL-2 activation reporter assay, cell-based qHTS; stimulated with anti-CD3/CD4/CD28 beads; in transgenic mouse T cells; activation, % (series mostly up to about 46 µM); AID 652025, 2013; 0.065% of 360,000 active; in the data active = activation above about 50%; inconclusive = mostly about 30% to 49%; note: 0% is about no effect
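Quantitative HTS in unstimulated transgenic mouse T cells, with memory T cells as non-tolerant control and PMA/ionomycin as tolerance-bypass control. Compound pretreatment lasted 60 minutes before 18 h bead stimulation; EGFP/DsRed fluorescence read.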
TCR activator: Activators of T cell receptors: qHTS campaign; 330,000 tested, under 10 active; Potency, µM (doses to about 9.22 µM), inactives show at the top dose activation of IL-2 secretion, actives largely listed as activators; primary human leukocytes, anti-CD3, IL-2 HTRF, 48 h; note: % of control where 0% means no effect
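Readout: HTRF IL-2, Eu-cryptate/d2 antibody pair, 320nm excitation, 665nm emission. Stimulus: a-CD3 beads, no co-stimulation. Cells: primary human leukocytes. Exposure: 48 hr with compound.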
TbPFK ATP: Tb PFK orthogonal confirmatory assay using ATP depletion (Kinase-Glo Plus) as an alternative measure of Tb PFK activity: Hit Validation; shares compounds with Tb PFK inh-1; Tb PFK enzyme, ATP depletion, Kinase-Glo Plus luminescence; Potency, µM (top dose mostly 57.5 µM), for inactives: top-dose inhibition; 47% of 1,100 active; calls by dose curve; note: potency is the fitted concentration of half-maximal effect; nearly all actives have a fitted effect of over 60% in size
Tb PFK inh-2: Inhibitors of T. brucei phosphofructokinase: Hit Validation | 41% of 1,100 active | purified T. brucei PFK, ADP-Glo luminescence, 45 min | Potency, µM (titrated, usually from 57.5 µM), without a hit: at the highest dose activity change, negative = inhibition, actives largely listed as inhibitors | shares compounds with Tb PFK inh-1;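 note: potency is the fitted concentration of half-maximal effect; plate controls were full PFK enzyme control for no effect and no enzyme control for full effect; nearly all actives have a fitted effect of over 60% in size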
The depositor's hits bear a star; ? = inconclusive; . = no result given; [ ] = another dose, or the depositor's remark. Unless noted, calls come from the whole dose curve; as a rule, active = well fitted curve in the direction sought with a large enough effect; inconclusive = small, poorly fitted or top-dose-only effect, or another doubt; inactive = no such curve, though single readings can be large; an effect the other way counts as inactive or inconclusive.

SMILES	Tb PFK inh-1	a7 integrin act	PKM2 activator	A-T KAP1 phos	IL-2 act	TCR activator	TbPFK ATP	Tb PFK inh-2
C=C(CC1(CNP(=O)(c2ccccc2)c2ccccc2)CC1)c1ccccc1	.	.	6%	.	.	.	.	.
CCOc1ccc(C(=O)OCC(=O)NCc2ccco2)cc1OCC	?	-12%	8%	6%	0	4%	?	-15%
O=C1NCN(c2ccccc2)C12CCN(C(CCc1ccccc1)c1nnnn1C1CCCCC1)CC2 (stereo unspecified)	.	.	.	.	-1	.	.	.
N#Cc1sc(NCc2ccccn2)nc1Cl	?	24%	.	-14%	0	-1%	?	?
COC(=O)[C@@H]1N=C(c2ccc(OC)cc2)O[C@]12C(=O)N(Cc1ccc(OC)cc1)c1ccccc12	.	.	.	.	-1	.	.	.
O=C(NCCCN1CCCC1=O)c1cc(NS(=O)(=O)c2ccc(F)cc2)cc(NS(=O)(=O)c2ccc(F)cc2)c1	8.5µM*	10%	-11%	-1%	-1	1%	3.8µM*	6.7µM*
O=C(COC(=O)/C=C/c1ccco1)Nc1ncc(C(F)(F)F)cc1Cl	17µM*	-4%	9%	-3%	-1	1%[46.1 µM]	11µM*	13µM*
CC1=C(C(=O)Nc2ccccc2)C(c2ccc[nH]2)n2ncnc2N1 (stereo unspecified)	?	.	.	1%	.	.	?	-13%
S=c1[nH]c2cc(Br)cnc2[nH]1	3%	6%	?	-6%	1	8%	.	.
Cc1[nH]nc2c1C(c1cc(Br)cs1)C(C#N)=C(N)O2 (stereo unspecified)	?	-51%	23%	34%	-1	1%[46.1 µM]	?	?
O=C(CSc1ccc(Cl)cc1)NCc1ccco1	?	-14%	-4%	5%	3	-77%	14%	-17%
Cc1ccc(S(=O)(=O)Nc2cc(C(=O)N3CCC4(CC3)OCCO4)ccc2N2CCCCC2)cc1	-1%	-16%	5%	2%	0	0%	.	.
CC(NC(=O)N1CC1(C)C)c1ccccc1 (stereo unspecified)	.	0%	.	.	0	-18%	.	.
Cc1cc(C(=O)NNC(=O)Cc2ccc(Cl)c(Cl)c2)c(C)o1	27µM*	-4%	.	0%	0	4%	12µM*	30µM*
CCc1nnc(NC(=O)CSc2nc(C)c3c(c2C#N)CCCC3)s1	?	11%	10µM*	4%	-2	-6%	-18%	16%
Cc1ccc(C(=O)Nc2nc3ccccc3[nH]2)cc1	-11%	-15%	-37%	1%	-2	3%	.	.
O=C(NC(=S)Nc1ccccc1C(=O)O)c1ccc2ccccc2c1	?	3%	-1%	-1%	0	0%	-24%	?
CN1CCc2cccc3c2C1Cc1ccc(O)c(O)c1-3 (stereo unspecified)	4.3µM*	.	?	-11%	1	-4%	19µM*	17µM*
CCN(CC)C(=O)c1ccc(NC(=O)c2cccc(S(=O)(=O)N3CCN(C)CC3)c2)cc1	-1%	17%	0%	10%	-3	-6%	.	.
O=C1c2ccccc2-n2nnc(-c3ccccc3)c2C2c3cc(Br)ccc3CCN12 (stereo unspecified)	.	.	.	.	1	.	.	.
COC(=O)C1=C(c2ccc(F)cc2F)C[C@@H]2CC[C@H]1N2C(=O)N1CCC(O)CC1	0%	33%	.	-9%	0	-4%	.	.
NNC(=O)CNc1cccc(Br)c1	15µM*	3%	2%	0%	-1	5%	21µM*	?
Cc1ccc(N/N=C/c2c(C)c(C#N)c(=O)n(C)c2O)cc1C	?	3%	?	3%	-3	6%	6%	-3%
CCC1Nc2ncnc(N3CCN(c4ccccn4)CC3)c2N(Cc2ccc(Br)cc2)C1=O (stereo unspecified)	7%	-49%	.	-6%	0	1%	.	.
O=C(NCC(F)(F)F)c1ccc(S(=O)(=O)Nc2ccccc2N2CCCC2)cc1	?	-22%	.	33%	0	-2%	-31%	?
SMILES	Tb PFK inh-1	a7 integrin act	PKM2 activator	A-T KAP1 phos	IL-2 act	TCR activator	TbPFK ATP	Tb PFK inh-2
CCc1ccccc1NC(=O)CSc1ccsc1[N+](=O)[O-]	?	-21%	-4%	6%	-3	-1%[46.1 µM]	?	?
CCOc1cccc(N2C(=O)/C(=C/c3ccco3)C(=O)NC2=S)c1	?	-3%	-1%	-1%	-2	-11%	?	?
O=C(Nc1ccc(S(=O)(=O)Nc2ccccc2)cc1)C1COc2ccccc2O1 (stereo unspecified)	11µM*	-23%	?	5%	-2	-3%[46.1 µM]	12µM*	30µM*
Cc1[nH]c2c(Cl)cccc2c1CCN	19µM*	21%	-6%	3%	-2	-1%	11µM*	11µM*
COc1ccc(-n2nnnc2C(CCc2ccccc2)N2CCC(n3c(=O)[nH]c4ccccc43)CC2)cc1 (stereo unspecified)	.	.	.	.	0	.	.	.
CCOc1cc2c(cc1OCC)-n1cccc1C(c1cc(OC)ccc1F)NC2 (stereo unspecified)	-11%	?	.	-9%	-2	-1%	.	.
COc1cccc(N2CC(C(=O)Nc3ccc(F)cc3)CC2=O)c1 (stereo unspecified)	19µM*	?	7%	11%	0	-13%	6%	-5%
COc1cccc(N2C(=O)/C(=C/c3ccc(C)o3)C(=O)NC2=S)c1	-1%	-26%	.	-24%	0	8%	.	.
Cc1nc(Cc2nnc(SCC(=O)N3CCN(c4ccc(O)cc4)CC3)o2)cs1	?	9%	.	-3%	-1	3%	?	?
CCOC(=O)C1=C(N)OC2=C(C(=O)CC(C)(C)C2)C1c1cc(CSc2nnnn2C)cs1 (stereo unspecified)	?	12%	-2%	18%	0	.	-1%	1%
COc1ccc(C(=S)NCS(=O)(=O)c2ccc(C)cc2)cc1	21µM*	-3%	20%	9%	1	-3%[46.1 µM]	24µM*	27µM*
S=C(NCc1ccc(Cl)c(Cl)c1)NCc1ccco1	27µM*	0%	2%	2%	-1	6%	11µM*	21µM*
